A short description of this assay: compound effects on lung adenocarcinoma cell viability – A549, calcein-AM fluorescence, 48 h, basal, profiling panel (AID 1162). Also: test concentration not given here. The following applies: higher = more signal.
Regarding `[N-]=[N+]=Nc1ccccc1[C@@H]1OC(c2ccc(OCCCO)cc2)=N[C@]1(Cc1ccccc1)C(=O)NCC(O)CO` (stereo not given in full), the z-score is -0.828. In the case of `CC(C)N1CC=CC23O[C@@H]4C=CCOC(=O)[C@@H]4[C@H]2C(=O)N(CCCO)[C@@H]3C1=O` (stereo not given in full) it was 0.555.

Regarding `CC(c1ccccc1)C(O)C1C=CC2C(=O)N(c3ccccc3)C(=O)C2N1Nc1ccc([N+](=O)[O-])cc1` (stereo not given), the z-score was -0.898. In the case of `CC(C)C(CO)N1C(=O)[C@@H]2C3C(=O)OCCC/C=C\[C@H]3OC23C=CCN(C(C)(C)C)C(=O)[C@@H]13` (stereo not given in full) it was -0.444; in that of `COCCCNC(=O)[C@@]1(Cc2ccccc2N=[N+]=[N-])N=C(c2ccc(OCCCO)cc2)O[C@H]1c1ccccc1`, -1.07; in that of `CN1C(=O)C2C=CC(C(O)c3ccc(F)cc3)N(Nc3ccccc3)C2C1=O` (stereo not given), -0.434.

Consider `COCCOC(=O)N1C(=O)[C@@]2(c3cc(C#CC4=CCCCC4)ccc31)[C@H](c1ccc(OCCO)cc1)N1[C@H](c3ccccc3)[C@H](c3ccccc3)OC(=O)[C@H]1[C@@H]2C(=O)NC[C@H](O)c1ccccc1`, for which the z-score is 0.148.

Regarding `COC(=O)C1=CC(CCCO)=CC(C2CC2)N(C)C=C1C(=O)OC` (stereo not given), the z-score is 2.6. To `O=C(NCC(F)(F)F)[C@@H]1c2ccccc2C(=O)N(Cc2ccc(OC(F)(F)F)cc2)[C@H]1c1ccc(CO)cc1` belongs 0.0723. In the case of `COc1cccc(/C=C/C=O)c1` it was 0.482; in that of `COC(=O)C(CC#Cc1ccc2c(c1)[C@]1(C(=O)N2)[C@H](c2ccccc2OCCO)N2[C@H](c3ccccc3)[C@H](c3ccccc3)OC(=O)[C@H]2[C@@H]1C(=O)NC[C@H](O)c1ccccc1)C(=O)OC`, 1.24; in that of `CC(C)OC(=O)C=C1C[C@@H](c2ccc(C(F)(F)F)cc2)O[C@@H](c2ccc(C(F)(F)F)cc2)O1`, 0.944.

`CN(C)C(=O)[C@@]1(Cc2ccccc2CN=[N+]=[N-])N=C(c2ccc(OCCCO)cc2)O[C@H]1c1ccccc1CN=[N+]=[N-]`: the z-score was -0.446. To `CCCNC(=O)[C@@]1(c2ccc([N+](=O)[O-])cc2)CC(=O)N(C2CCCCC2)[C@@H]1c1ccc(CO)cc1` belongs 0.663; to `CC(C)N1C(=O)C[C@@](C(=O)NCCCN(C)C)(c2ccc([N+](=O)[O-])cc2)[C@H]1c1ccc(CO)cc1`, 0.173. In the case of `O=C1N(Cc2ccccc2)Cc2ccccc2[C@@H]2OC(c3ccc(OCCCO)cc3)=N[C@]12CCS(=O)(=O)c1ccccc1` it was 0.589. In the case of `COC(=O)[C@@]1(Cc2ccc(OC)cc2)[C@@H]2C(=CC(=O)[C@H]2CC(=O)C(=O)N(C)C)CN1C(=O)c1ccccc1` it was -1.85; in that of `COc1ccc([Si](C)(C)[C@@H]2[C@@H](CC(=O)N3Cc4ccccc4C[C@H]3CO)O[C@]3(C(=O)N(C)c4ccccc43)[C@H]2C)cc1`, -2.16; in that of `C=C[C@@H](COC(C)=O)N(C(=O)OC(C)(C)C)S(=O)(=O)c1ccc(Br)cc1`, 1.82. As to `C=CCOC(=O)[C@H]1[C@@H]2C(=O)O[C@@H](c3ccccc3)[C@@H](c3ccccc3)N2[C@@H](c2ccc(OCCOC(=O)[C@@H]3C[C@@H]4C(=O)N[C@@H](CCCCNC(C)=O)C(=O)N4[C@@H]3c3ccc(O)cc3)cc2)[C@]12C(=O)Nc1ccc(I)cc12`, the z-score is -0.34. In the case of `O=c1n(-c2ccccc2)c(=O)n2n1CC(COc1ccccc1)=C([C@H](O)CCc1ccccc1)[C@@H]2CO` it was -0.0498; in that of `CN(C)C(=O)[C@]1(CCS(=O)(=O)c2ccccc2)N=C(c2ccc(OCCCO)cc2)O[C@@H]1c1ccccc1N=[N+]=[N-]`, 1.12; in that of `COC(=O)[C@@]1(Cc2ccccc2)[C@@H]2C(=CC(=O)[C@H]2CC(=O)C(=O)N(C)C)CN1C(=O)c1ccccc1`, 0.349. In the case of `CCOC(=O)C[C@H]1[C@H](OC(=O)Cc2ccc3c(c2)OCO3)[C@@H](NC(=O)Cc2ccc(OC)cc2)c2cc(OCCCO)ccc2N1C(=O)c1ccc2ccccc2n1` it was 2.47; in that of `CC1CC/C=C\[C@H]2OC34C=CCN(C(C)C)C(=O)[C@H]3N(CCCCCCO)C(=O)[C@@H]4C2C(=O)O1` (stereo not given in full), -0.868.

These data come from PubChem BioAssay.
